Screening data as filed in PubChem.
Shown is part of a subset that was picked to be rich in hits.
ROC1-CUL1 inh: human ROC1-CUL1 E3 ligase inhibition. in vitro K48 di-Ub FRET, acceptor:donor ratio, 45 min. inhibition, % at 10 µM. 140,000 tested, 0.6% active. AID 1347404; in the data active = inhibition above about 25%
Target sequence (P62877 whole entry, looked up): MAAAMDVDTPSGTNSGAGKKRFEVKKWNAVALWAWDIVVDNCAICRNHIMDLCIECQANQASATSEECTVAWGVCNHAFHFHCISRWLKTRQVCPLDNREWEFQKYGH
Target sequence (Q13616 whole entry, looked up): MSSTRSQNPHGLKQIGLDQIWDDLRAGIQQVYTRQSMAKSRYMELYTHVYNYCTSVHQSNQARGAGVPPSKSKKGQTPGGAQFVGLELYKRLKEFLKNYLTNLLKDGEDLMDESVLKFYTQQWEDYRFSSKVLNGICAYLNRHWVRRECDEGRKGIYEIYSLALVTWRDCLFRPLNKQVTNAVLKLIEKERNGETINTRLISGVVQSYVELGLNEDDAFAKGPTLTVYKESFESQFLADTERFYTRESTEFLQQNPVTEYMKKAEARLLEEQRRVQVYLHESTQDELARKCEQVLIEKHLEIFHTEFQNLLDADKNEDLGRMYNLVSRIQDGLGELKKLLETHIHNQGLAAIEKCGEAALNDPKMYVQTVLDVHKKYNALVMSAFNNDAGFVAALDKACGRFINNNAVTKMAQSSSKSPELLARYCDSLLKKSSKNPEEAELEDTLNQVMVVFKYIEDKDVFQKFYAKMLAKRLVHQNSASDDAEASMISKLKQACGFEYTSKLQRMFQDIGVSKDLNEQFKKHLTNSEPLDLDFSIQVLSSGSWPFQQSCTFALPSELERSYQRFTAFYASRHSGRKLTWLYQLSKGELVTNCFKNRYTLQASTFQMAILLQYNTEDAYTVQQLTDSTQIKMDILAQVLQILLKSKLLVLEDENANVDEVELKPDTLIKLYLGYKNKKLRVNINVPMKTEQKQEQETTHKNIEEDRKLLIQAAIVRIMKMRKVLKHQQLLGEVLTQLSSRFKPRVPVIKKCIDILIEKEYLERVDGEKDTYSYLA
An asterisk follows results filed as active.

SMILES | ROC1-CUL1 inh
Cc1ccc2nc(N3C(=O)C(=O)C(C(=O)c4cc5ccccc5o4)C3c3ccccc3)sc2c1 (stereo unspecified) | -3
Cc1ccc(-c2nnc(-c3ccccc3)nc2NCCCO)cc1 | 1
COc1ccc(-c2[nH]nc3c2C(c2ccc(Br)cc2)C(C#N)C(=N)O3)cc1 (stereo unspecified) | 14
CCN1CCN(C2(C(=O)NCCCC3CCCC3)Cc3ccccc3C2)CC1 | 5
COc1ccc(C2CC(=O)NC(Nc3nc(C)c4ccc(C)cc4n3)=N2)cc1 (stereo unspecified) | 6
O=C(c1cccn2c(=O)c3c4c(sc3nc12)CCCC4)N1CCOCC1 | 10
CC(NC(=O)c1ccc(Br)cc1Br)c1ccccc1 (stereo unspecified) | 14
O=C(Cc1cccc2ccccc12)Nc1nc2c(Cl)cccc2s1 | 0
O=C(O)CCCCCN1C(=O)c2ccc3c4c(ccc(c24)C1=O)C(=O)N(CCCCCC(=O)O)C3=O | 7
COc1cc(NC(=O)/C=C\c2ccc(C)o2)c(OC)cc1Cl | 4
Cc1cc(=O)[nH]c(-c2cccc(CN3CCC(Nc4ncccn4)CC3)c2)n1 | -8
Cc1ccccc1Cn1cnc2ccc(Cl)cc2c1=O | -4
CCCc1cc(C(=O)N2CCC3(CC2)c2ccccc2[C@@H](NC(=O)c2ccccn2)[C@@H]3OC)n(C)n1 | 6
C(=NC(N=Cc1c[nH]c2ccccc12)c1c[nH]c2ccccc12)c1c[nH]c2ccccc12 (stereo unspecified) | -3
CCN=C1CC=CC=C(C(=O)/C=C/c2ccccc2Br)C1=O | 36*
CC(=O)Nc1cccc(N=CC2C(=O)N(c3ccc(Cl)cc3)N=C2C)c1 (stereo unspecified) | -2
Cc1cccc2c(C(=O)N(C)C)cc(-c3cnn(Cc4ccccc4)c3)nc12 | 1
CC(=O)Nc1cc(S(=O)(=O)C(F)(F)C(F)(F)C(F)(F)F)ccc1Cl | 1
CC(=O)Oc1ccc(O)c2c1C(=O)C=CC2=O | 105*
Cc1[nH]n(-c2ccccc2)c(=O)c1C(c1ccccc1O)c1c(C)[nH]n(-c2ccccc2)c1=O | -7
Cc1ccc2c(c1)c1c(n2C)C(=O)/C(=C/c2ccccc2)CC1 | 8
CC1=NN(c2ccc(C(=O)O)cc2)C(=O)/C1=C/c1cc(C(C)(C)C)c(O)c(C(C)(C)C)c1 | 12
Cc1ccc(-c2cn3c(n2)sc2cc(C(=O)NCCCN4CCCCC4)ccc23)cc1 | -65
Cc1[nH]n(-c2ccccc2)c(=O)c1C(c1cccc(OCc2ccc(Cl)cc2)c1)c1c(C)[nH]n(-c2ccccc2)c1=O | 10
CCOC(=O)Cn1cc(/C=c2\sc3n(c2=O)C(c2ccc(SC)cc2)C(C(=O)OCC)=C(c2ccccc2)N=3)c2ccccc21 (stereo unspecified) | -11
SMILES | ROC1-CUL1 inh
COc1ccc(Sc2ccccc2CC#N)cc1 | 1
C=CCN1C(=O)N=C(Cc2ccc(-c3cccc(Br)c3)o2)C1=O | -1
C=CCN(Cc1ccc(OCC)c(OC)c1)C(=O)Nc1cccc(Cl)c1 | -1
Cc1ccc(/C=N/NC(=O)CSc2nnc(-c3ccc(Br)cc3)n2C)cc1 | -1
CC(C)NC(=O)C1CCN(C2CCN(Cc3ccc(F)cc3F)CC2)CC1 | -3
CN=C1CC=CC=C(C(=O)/C=C/c2cccc(C(F)(F)F)c2)C1=O | 81*
C=CCn1c(=O)n(CC)c(=O)c2ccccc21 | 0
CCN=C1CC=CC=C(C(=O)/C=C/c2ncccc2C)C1=O | 36*
CSc1ccccc1C(=O)N1CCC(C(Cc2ccccc2F)N(C)C(=O)c2cccs2)CC1 (stereo unspecified) | 9
CC(C)(C)c1cc(=O)n(-c2ccccc2)[nH]1 | 73*
COc1cccc(-c2[nH]c3c(c2-c2c(-n4cccc4)n(C)c(=O)[nH]c2=O)c(=O)[nH]c(=O)n3C)c1 | 3
CC(NC(=O)c1cc([N+](=O)[O-])cc2c1-c1c(cc([N+](=O)[O-])cc1[N+](=O)[O-])C2=C(C#N)C#N)c1ccccc1 (stereo unspecified) | 39*
C=CCN1C(=O)NC(=O)/C(=C\c2ccc(-c3cc(Cl)ccc3Cl)o2)C1=O | 97*
O=C1NC(=S)S/C1=C/c1ccc(N2N=C(c3ccccc3)CC2c2ccccc2)cc1 (stereo unspecified) | 81*
C=CCN1C(=O)C(=O)C(C(=O)c2ccccc2)C1c1ccc(F)cc1 (stereo unspecified) | -5
O=c1/c(=C\c2ccco2)sc2n1C(c1cccs1)C1=C(N=2)c2ccccc2CC1 (stereo unspecified) | 28*
CCOc1ccccc1CNc1ccc(N2CCOCC2)cc1 | 5
Cc1ccc(C(=O)Nc2cccc(C(=O)O)c2)cc1S(=O)(=O)N1CCCC1 | 5
CCOc1ccc2nc(SCC(=O)Nc3c(-c4ccccc4)nc4ccccn34)[nH]c2c1 | -8
O=c1/c(=C\c2ccc(F)cc2)sc2n1C(c1ccc(Cl)cc1Cl)C1=C(N=2)c2ccccc2CC1 (stereo unspecified) | -5
COc1ccc(Cl)cc1NC(=O)N1CCC(CO)(Cc2ccccc2)CC1 | 0
CCNC(=O)c1ccc(F)c(S(=O)(=O)N2CCOCC2)c1 | 4
COc1c(I)cc(I)cc1/C=C1/C(=O)NN(c2ccc(Br)cc2)C1=O | 44*
Cc1ccc(Nc2nc(Nc3ccc(C)c(C)c3)nc(N3CCOCC3)n2)cc1C | -4
CCOC(=O)c1c2c(n(CC(=O)c3ccc(Br)cc3)c1C)C(=O)C(=O)c1ccccc1-2 | -3
SMILES | ROC1-CUL1 inh
CN(C)c1ncccc1CNC(=O)C1CCCCO1 (stereo unspecified) | 10
CCCOC(=O)c1cccc(-c2ccc(/C=C3\C(=O)N(c4ccc(S(N)(=O)=O)cc4)N=C3C(F)(F)F)o2)c1 | 5
CCCc1nn2c(=O)cc(N3CCCCC3)nc2s1 | -9
COCC(=O)NC1CC(=O)N(CCc2cccc(Cl)c2)C1 (stereo unspecified) | 7
CC(C)(C)CN1CCCC2(CCN(C(=O)c3cnccn3)C2)C1 (stereo unspecified) | -14
COc1cc(/C=C2\C(=O)NN(c3ccccc3)C2=O)cc(Br)c1OCCCOc1ccccc1 | 3
Cc1occc1C(=O)NCc1cccnc1N1CCN(C)CC1 | 13
O=C1NN(c2ccc(F)c(Cl)c2)C(=O)/C1=C\c1cccc(OC(=O)c2cccs2)c1 | 97*
CCn1ccc(C(=O)Nc2cc(Cl)ccc2Cl)n1 | -5
CCC(=O)NNc1cc(N2CCCC2)nc(N2CCCC2)n1 | 74*
CCN=C1CC=CC=C(C(=O)/C=C/c2ccc(Cl)c(Cl)c2)C1=O | 62*
CC1=C(C#N)C(=O)N(C)C(=O)/C1=C\c1ccc(-c2ccc(C(=O)OC(C)C)cc2)o1 | -7
Cc1cc(Cl)c(S(=O)(=O)Nc2cccnc2Cl)cc1OCC(N)=O | -5
CCOc1cc(/C=C2\C(=O)NN(c3ccccc3)C2=O)cc(Cl)c1OCc1cccc(C)c1 | 38*
CC(C)Cc1cc(CN2CCCC(CO)(CCc3ccccc3)C2)[nH]n1 (stereo unspecified) | -3
COC(=O)c1ccc(/C=c2\sc3n(c2=O)C(c2ccc(Cl)cc2Cl)C2=C(N=3)c3ccccc3CC2)cc1 (stereo unspecified) | -6
Cc1ccc(OCCCCCN2CCNCC2)cc1 | 0
CN1C(=O)CC(CC(=O)N2CCCC(C(=O)c3nccn3C)C2)(c2ccc(-c3ccccc3)cc2)C1=O (stereo unspecified) | -7
O=C(O)c1cc(N2C(=O)/C(=C\c3ccc(-c4ccc(Br)cc4)o3)C=C2c2ccccc2)ccc1O | 97*
COc1cc(/C=N/NC(=O)CSc2nnc(-c3ccc(C)cc3)n2C)ccc1O | 27*
C=CCc1cc(/C=C2\C(=O)NC(=O)N(c3ccc(Br)c(C)c3)C2=O)cc(OCC)c1O | 2
